Data: the supplement of paper PMC8728848
The sample as a whole holds a higher share of the strongest signals than the screen did.

Legend:
Assay in all cases: glycan array binding signal (z-score within array); higher = stronger binding
Details in all cases: glycan notation: IUPAC condensed, linker removed
[1] = molecular target: Fuc(a1-2)[GalNAc(a1-3)]Gal(b1-4)GlcNAc(b1-6)GalNAc
Method in brief: (§1)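 Glycan array binding is given as a within-array Z-score, which can be read as non-binding when negative. The arrays, 3228 of them, came from the Consortium for Functional Glycomics database and were retained only where the protein sequence was available. Z-scores were averaged across arrays of the same protein sequence at different concentrations or buffers and across linkers.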

[2] = molecular target: Fuc(a1-3)GlcNAc
Method in brief: as §1

[3] = molecular target: Fuc(a1-3)[Gal(b1-4)]Glc6S
Method in brief: as §1

[4] = molecular target: Gal(a1-3)Gal(b1-3)GlcNAc(b1-3)GalNAc
Method in brief: as §1

[5] = molecular target: Gal(a1-3)Gal(b1-4)GlcNAc(b1-6)GalNAc
Method in brief: as §1

[6] = molecular target: Gal(a1-3)Gal(b1-4)[Fuc(a1-3)]GlcNAc(b1-2)Man(a1-3)[Gal(a1-3)Gal(b1-4)[Fuc(a1-3)]GlcNAc(b1-2)Man(a1-6)]Man(b1-4)GlcNAc(b1-4)GlcNAc
Method in brief: as §1

[7] = molecular target: Gal(a1-3)GalNAc
Method in brief: as §1

[8] = molecular target: Gal(b1-3)Gal(b1-4)GlcNAc
Method in brief: as §1

[9] = molecular target: Gal(b1-3)GalNAc(a1-3)[Fuc(a1-2)]Gal(b1-4)Glc
Method in brief: as §1

[10] = molecular target: Gal(b1-3)GlcNAc(b1-2)[Gal(b1-3)GlcNAc(b1-6)]Man(a1-6)[Gal(b1-3)GlcNAc(b1-2)Man(a1-3)]Man(b1-4)GlcNAc(b1-4)GlcNAc
Method in brief: as §1

[11] = molecular target: Gal(b1-3)GlcNAc(b1-3)GalNAc
Method in brief: as §1

[12] = molecular target: Gal(b1-4)GalNAc(a1-3)[Fuc(a1-2)]Gal(b1-4)GlcNAc
Method in brief: as §1

[13] = molecular target: Gal(b1-4)GlcNAc(b1-2)Man
Method in brief: as §1

[14] = molecular target: Gal(b1-4)GlcNAc(b1-2)Man(a1-3)[Gal(b1-4)GlcNAc(b1-2)Man(a1-6)]Man(b1-4)GlcNAc(b1-4)[Fuc(a1-6)]GlcNAc
Method in brief: as §1

[15] = molecular target: Gal(b1-4)GlcNAc(b1-2)Man(a1-6)Man(b1-4)GlcNAc(b1-4)GlcNAc
Method in brief: as §1

[16] = molecular target: Gal(b1-4)GlcNAc(b1-3)Gal(b1-4)Glc
Method in brief: as §1

[17] = molecular target: Gal(b1-4)GlcNAc(b1-3)Gal(b1-4)GlcNAc(b1-2)Man(a1-3)[Gal(b1-4)GlcNAc(b1-3)Gal(b1-4)GlcNAc(b1-2)Man(a1-6)]Man(b1-4)GlcNAc(b1-4)GlcNAc
Method in brief: as §1

[18] = molecular target: Gal(b1-4)GlcNAc(b1-3)Gal(b1-4)GlcNAc(b1-2)Man(a1-3)[Gal(b1-4)GlcNAc(b1-3)Gal(b1-4)GlcNAc(b1-2)Man(a1-6)]Man(b1-4)GlcNAc(b1-4)[Fuc(a1-6)]GlcNAc
Method in brief: as §1

[19] = molecular target: Gal(b1-4)GlcNAc(b1-3)Gal(b1-4)GlcNAc(b1-3)Gal(b1-4)GlcNAc(b1-2)Man(a1-3)[Gal(b1-4)GlcNAc(b1-3)Gal(b1-4)GlcNAc(b1-3)Gal(b1-4)GlcNAc(b1-2)Man(a1-6)]Man(b1-4)GlcNAc(b1-4)GlcNAc
Method in brief: as §1

[20] = molecular target: Gal(b1-4)GlcNAc(b1-3)Gal(b1-4)GlcNAc(b1-3)[Gal(b1-4)GlcNAc(b1-3)Gal(b1-4)GlcNAc(b1-6)]GalNAc
Method in brief: as §1

[21] = molecular target: Gal(b1-4)GlcNAc(b1-3)Gal(b1-4)GlcNAc(b1-6)[Gal(b1-3)]GalNAc
Method in brief: as §1

[22] = molecular target: Gal(b1-4)GlcNAc(b1-3)[Fuc(a1-3)GlcNAc(b1-6)]Gal(b1-4)Glc
Method in brief: as §1

[23] = molecular target: Gal6S(b1-3)GlcNAc
Method in brief: as §1

[24] = molecular target: Glc(a1-4)Glc
Method in brief: as §1

[25] = molecular target: GlcA3S(b1-3)Gal(b1-4)GlcNAc(b1-2)Man
Method in brief: as §1

[26] = molecular target: GlcNAc(b1-3)Gal(b1-4)GlcNAc(b1-3)Gal(b1-4)GlcNAc(b1-2)Man(a1-3)[GlcNAc(b1-3)Gal(b1-4)GlcNAc(b1-3)Gal(b1-4)GlcNAc(b1-2)Man(a1-6)]Man(b1-4)GlcNAc(b1-4)GlcNAc
Method in brief: as §1

[27] = molecular target: GlcNAc(b1-3)Gal(b1-4)GlcNAc(b1-3)Gal(b1-4)GlcNAc(b1-3)Gal(b1-4)GlcNAc(b1-2)[GlcNAc(b1-3)Gal(b1-4)GlcNAc(b1-3)Gal(b1-4)GlcNAc(b1-3)Gal(b1-4)GlcNAc(b1-6)]Man(a1-6)[GlcNAc(b1-3)Gal(b1-4)GlcNAc(b1-3)Gal(b1-4)GlcNAc(b1-3)Gal(b1-4)GlcNAc(b1-2)Man(a1-3)]Man(b1-4)GlcNAc(b1-4)[Fuc(a1-6)]GlcNAc
Method in brief: as §1

[28] = molecular target: Kdn(a2-3)Gal(b1-4)Glc
Method in brief: as §1

[29] = molecular target: Man(a1-3)[Man(a1-6)]Man(a1-6)[Man(a1-2)Man(a1-3)]Man(b1-4)GlcNAc(b1-4)GlcNAc
Method in brief: as §1

[30] = molecular target: Neu5Ac(a2-3)Gal(b1-3)GlcNAc(b1-2)Man(a1-3)[GlcNAc(b1-4)][Neu5Ac(a2-3)Gal(b1-3)GlcNAc(b1-2)Man(a1-6)]Man(b1-4)GlcNAc(b1-4)GlcNAc
Method in brief: as §1

[31] = molecular target: Neu5Ac(a2-3)Gal(b1-3)[GlcNAc(b1-6)]GalNAc
Method in brief: as §1

[32] = molecular target: Neu5Ac(a2-3)Gal(b1-4)GlcNAc(b1-2)Man(a1-3)[Neu5Ac(a2-6)Gal(b1-4)GlcNAc(b1-2)Man(a1-6)]Man(b1-4)GlcNAc(b1-4)GlcNAc
Method in brief: as §1

[33] = molecular target: Neu5Ac(a2-3)Gal(b1-4)GlcNAc(b1-3)Gal(b1-4)GlcNAc(b1-2)Man(a1-3)[Neu5Ac(a2-3)Gal(b1-4)GlcNAc(b1-3)Gal(b1-4)GlcNAc(b1-2)Man(a1-6)]Man(b1-4)GlcNAc(b1-4)GlcNAc
Method in brief: as §1

[34] = molecular target: Neu5Ac(a2-3)Gal(b1-4)GlcNAc(b1-3)Gal(b1-4)GlcNAc(b1-3)Gal(b1-4)GlcNAc(b1-2)Man(a1-3)[Neu5Ac(a2-3)Gal(b1-4)GlcNAc(b1-3)Gal(b1-4)GlcNAc(b1-3)Gal(b1-4)GlcNAc(b1-2)Man(a1-6)]GalNAc
Method in brief: as §1

[35] = molecular target: Neu5Ac(a2-3)Gal(b1-4)GlcNAc(b1-3)[Neu5Ac(a2-3)Gal(b1-4)GlcNAc(b1-6)]GalNAc
Method in brief: as §1

[36] = molecular target: Neu5Ac(a2-3)Gal(b1-4)GlcNAc(b1-6)[Gal(b1-3)]GalNAc
Method in brief: as §1

[37] = molecular target: Neu5Ac(a2-3)Gal(b1-4)GlcNAc6S
Method in brief: as §1

[38] = molecular target: Neu5Ac(a2-3)[GalNAc(b1-4)]Gal(b1-4)GlcNAc
Method in brief: as §1

[39] = molecular target: Neu5Ac(a2-6)Gal(b1-4)GlcNAc(b1-3)Gal(b1-4)GlcNAc(b1-3)Gal(b1-4)GlcNAc(b1-2)Man(a1-3)[Neu5Ac(a2-6)Gal(b1-4)GlcNAc(b1-3)Gal(b1-4)GlcNAc(b1-3)Gal(b1-4)GlcNAc(b1-2)Man(a1-6)]GalNAc
Method in brief: as §1

[40] = molecular target: Neu5Ac(a2-6)Gal(b1-4)GlcNAc(b1-3)Gal(b1-4)GlcNAc(b1-3)[Neu5Ac(a2-6)Gal(b1-4)GlcNAc(b1-3)Gal(b1-4)GlcNAc(b1-6)]GalNAc
Method in brief: as §1

[41] = molecular target: Neu5Ac(a2-6)Gal(b1-4)GlcNAc(b1-3)Gal(b1-4)[Fuc(a1-3)]GlcNAc(b1-3)Gal(b1-4)[Fuc(a1-3)]GlcNAc
Method in brief: as §1

[42] = molecular target: Neu5Ac(a2-8)Neu5Ac(a2-3)Gal(b1-4)Glc
Method in brief: as §1

[43] = molecular target: Neu5Gc(a2-3)Gal(b1-4)GlcNAc(b1-3)Gal(b1-4)GlcNAc(b1-2)Man(a1-3)[Neu5Gc(a2-3)Gal(b1-4)GlcNAc(b1-3)Gal(b1-4)GlcNAc(b1-2)Man(a1-6)]Man(b1-4)GlcNAc(b1-4)GlcNAc
Method in brief: as §1

[44] = molecular target: Neu5Gc(a2-3)Gal(b1-4)[Fuc(a1-3)]GlcNAc
Method in brief: as §1

[45] = molecular target: Neu5Gc(a2-6)Gal(b1-4)GlcNAc
Method in brief: as §1

B1: ACA (Amaranthus caudatus) (protein)
chain: MAGLPVIMCLKSNNNQKYLRYQSDNIQQYGLLQFSADKILDPLAQFEVEPSKTYDGLVHIKSRYTNKYLVRWSPNHYWITASANEPDENKSNWACTLFKPLYVEEGNMKKVRLLHVQLGHYTQNYTVGGSFVSYLFAESSQIDTGSKDVFHVIDWKSIFQFPKRYVTFKGNNGKYLGVITINQLPCLQFGYDNLNDPKVAHEMFVTSNGTICIKSTYMNKFWRLSTDDWILVDGNDPRETNEAAALFRSDVHDFNVISLLNMQKTWFIKRFTSGKPGFINCMNAATQNVDETAILEIIELGSNN
glycan array binding signal (z-score) [1]: -0.116 | glycan array binding signal (z-score) [2]: -0.103 | glycan array binding signal (z-score) [3]: 0.058 | glycan array binding signal (z-score) [4]: -0.395 | glycan array binding signal (z-score) [5]: -0.246 | glycan array binding signal (z-score) [6]: -0.878 | glycan array binding signal (z-score) [7]: 0.156 | glycan array binding signal (z-score) [8]: 0.13 | glycan array binding signal (z-score) [9]: -0.399 | glycan array binding signal (z-score) [10]: -0.184 | glycan array binding signal (z-score) [11]: 0.052 | glycan array binding signal (z-score) [12]: -0.471 | glycan array binding signal (z-score) [13]: -0.376 | glycan array binding signal (z-score) [14]: 0.193 | glycan array binding signal (z-score) [15]: -0.378 | glycan array binding signal (z-score) [16]: -0.12 | glycan array binding signal (z-score) [17]: 4.74 | glycan array binding signal (z-score) [18]: 3.63 | glycan array binding signal (z-score) [19]: 5.84 | glycan array binding signal (z-score) [20]: 5.24 | glycan array binding signal (z-score) [21]: 3.84 | glycan array binding signal (z-score) [22]: 0.71 | glycan array binding signal (z-score) [23]: -0.469 | glycan array binding signal (z-score) [24]: 0.351 | glycan array binding signal (z-score) [25]: -0.456 | glycan array binding signal (z-score) [26]: 3.43 | glycan array binding signal (z-score) [27]: 0.586 | glycan array binding signal (z-score) [28]: -0.204 | glycan array binding signal (z-score) [29]: 6.44 | glycan array binding signal (z-score) [30]: -0.413 | glycan array binding signal (z-score) [31]: -0.266 | glycan array binding signal (z-score) [32]: -0.42 | glycan array binding signal (z-score) [33]: 3.13 | glycan array binding signal (z-score) [34]: 9.87 | glycan array binding signal (z-score) [35]: 0.132 | glycan array binding signal (z-score) [36]: 0.029 | glycan array binding signal (z-score) [37]: -0.219 | glycan array binding signal (z-score) [38]: -0.069 | glycan array binding signal (z-score) [39]: 3.17 | glycan array binding signal (z-score) [40]: 4.69 | glycan array binding signal (z-score) [41]: 0.326 | glycan array binding signal (z-score) [42]: -0.424 | glycan array binding signal (z-score) [43]: 1.25 | glycan array binding signal (z-score) [44]: -0.167 | glycan array binding signal (z-score) [45]: -0.372
